Measurements as given in ChEMBL document CHEMBL3988442, “University of Dundee, Small-Polar-MMV Screening Library” (2021).
Hit rate of the full screen: of about 66,000 compounds, about 960 (1.5%) showed an effect of 50% or more. Shown is part of a subset that was picked to be rich in strong results.

Test system: Trypanosoma brucei
Experiment: Trypanosoma brucei 72 hour study
Format: functional, organism-based
Parameters: scale not given: in the data most compounds retested in dose-response had high values

CC1N(c2cnn(C)c2)C(=O)COC12CCN(c1ncccn1)CC2.O=C(O)C(F)(F)F (stereo not drawn)
Percent Effect (30.3 µM, […]): -2.456%

Cc1csc(C(Cc2ccsc2)NC(=O)CN(C)Cc2ccccn2)n1.Cl (stereo not drawn)
Percent Effect (30.3 µM, […]): 18.37%

O=C(c1cc[nH]n1)N1CCCC(c2cc(C(F)(F)F)[nH]n2)C1 (stereo not drawn)
Percent Effect (30.3 µM, […]): 17.05%

CC(C)N(C)Cc1cnc2n1CCN(C(=O)Cc1ccsc1)C2.O=C(O)C(F)(F)F
Percent Effect (30 µM, 30.03 µM): -22.47%

c1cc(N2CCC(CN3CCOCC3)CC2)c2sccc2n1
Percent Effect (30 µM, 30.03 µM): -9.098%

COCCC(=O)N[C@H]1CC[C@H](Nc2nccc(-c3ccncc3)n2)C1
Percent Effect (30 µM, 30.03 µM): -1.414%

O=C(O)c1cc(-c2ccc3c(c2)OCO3)cc(S(=O)(=O)NC2CC2)c1
Percent Effect (30 µM, 30.03 µM): -10.73%

Nc1ncc(-c2ccc(F)cc2)c(C2CCCNC2)n1 (stereo not drawn)
Percent Effect (30.3 µM, […]): 1.475%

O=C(O)C1CCCN1c1nc(-c2ccc(Cl)c(Cl)c2)cc(C(F)(F)F)n1 (stereo not drawn)
Percent Effect (30 µM, 30.03 µM): -7.275%

Cc1cnn(CCC(=O)N2CCN(C(=O)C(C)C)[C@@H]3CS(=O)(=O)C[C@@H]32)c1
Percent Effect (30 µM, 30.03 µM): 31%

CN(C)c1ccc(-c2cc(C(=O)O)cc(S(=O)(=O)NC3CC3)c2)cc1
Percent Effect (30 µM, 30.03 µM): 102.4%

Cc1nnc(CN2CCCC(CCc3ccccc3C(F)(F)F)C2)o1 (stereo not drawn)
Percent Effect (30.3 µM, […]): 32.35%

Cc1ccc(CNCc2cccc3cn[nH]c23)c(OC2CCOC2)c1 (stereo not drawn)
Percent Effect (30 µM, 30.03 µM): -32.61%

FC1(F)CCN(Cc2ccncc2)CC12CCN(c1cnccn1)C2.O=C(O)C(F)(F)F.O=C(O)C(F)(F)F.O=C(O)C(F)(F)F (stereo not drawn)
Percent Effect (30.3 µM, […]): 6.608%

CC(C)N1CCC2(CC1)CC(NCc1ccccn1)c1ccccc1O2.O=C(O)C(F)(F)F.O=C(O)C(F)(F)F.O=C(O)C(F)(F)F (stereo not drawn)
Percent Effect (30 µM, 30.03 µM): 2.75%

Cc1ccsc1C(=O)N1CCC2(CC(C(=O)N(C)C(C)C)=NO2)C1 (stereo not drawn)
Percent Effect (30 µM, 30.03 µM): -54.71%

Cc1cc(N(C)CCN(C)C)n2nc(C)cc2n1
Percent Effect (30 µM, 30.03 µM): -1.745%

Cc1cccc(-c2cc(-c3c(C)nn(CCO)c3C)c(C#N)c(N)n2)c1
Percent Effect (30.3 µM, […]): 57.96%

CCn1ncc(-c2cc(C(F)F)nc3sc(C(N)=O)c(N)c23)c1C
Percent Effect (30 µM, 30.03 µM): 26.92%

COc1cccc(CN2CCCC2c2ccc[nH]2)c1 (stereo not drawn)
Percent Effect (30 µM, 30.03 µM): 1.101%

O=c1[nH][nH]cc1-c1ccnc(NCCc2cccc(O)c2)n1
Percent Effect (30.3 µM, […]): -16.62%

CC(C)CN1CCC(NC(=O)c2ccc(F)cc2I)CC1
Percent Effect (30 µM, 30.03 µM): 77.98%

CCCc1cc(=O)[nH]c(-n2nc(-c3cccs3)cc2N)n1
Percent Effect (30 µM, 30.03 µM): -29.48%

COCCNC(=O)[C@H]1C[C@@H]2CCN(c3nncs3)C[C@H]2O1.O=C(O)C(F)(F)F
Percent Effect (30 µM, 30.03 µM): 50.75%

CN(C)c1ncc(C(=O)N2C[C@H]3C[C@H](Oc4ccccc4)C[C@H]3C2)cn1
Percent Effect (30.3 µM, […]): 8.214%

CN(Cc1ccccc1)C1COC2(CCN(Cc3nccs3)CC2)C1.O=C(O)C(F)(F)F (stereo not drawn)
Percent Effect (30 µM, 30.03 µM): 56.78%

Cc1ccc(S(=O)(=O)NC(=O)c2cc(S(C)(=O)=O)ccc2C)s1
Percent Effect (30.3 µM, […]): 94.94%

Cc1ccc(S(C)(=O)=O)cc1C(=O)NS(C)(=O)=O
Percent Effect (30.3 µM, […]): 76.39%

Cc1ccc(C(=O)NS(C)(=O)=O)cc1S(C)(=O)=O
Percent Effect (30 µM, 30.03 µM): 7.017%

Cc1ccc(S(C)(=O)=O)cc1C(=O)NS(=O)(=O)c1cccs1
Percent Effect (30.3 µM, […]): -1.699%

Cc1ccc(S(=O)(=O)Nc2ccc(C)c(C(=O)O)c2)s1
Percent Effect (30 µM, 30.03 µM): -9.875%

Cc1ccc(S(C)(=O)=O)cc1C(=O)NS(=O)(=O)c1ccc(Cl)cc1
Percent Effect (30.3 µM, […]): -20.93%

Cc1ccc(F)cc1S(=O)(=O)Nc1ccc2c(C(=O)O)c[nH]c2c1
Percent Effect (10 µM): -37.32%

Clc1ccccc1-c1cc(CNc2ncnc3c2CCNCC3)no1
Percent Effect (30 µM, 30.03 µM): -18.38%

O=C(CCNC(=O)c1cnccn1)Nc1ncc[nH]1
Percent Effect (30 µM, 30.03 µM): -39.01%

O=C(Nc1cccc2c1CCCC2)c1cccnc1N1CCCNCC1
Percent Effect (30.3 µM, […]): -17.09% | Percent Effect (10 mM, 10 mM as filed; unlikely as a test dose): -111.4%

CS(=O)(=O)NC[C@]12COC[C@H]1CN(C(=O)C1CCSCC1)C2
Percent Effect (30.3 µM, […]): -61.89%

CNC(=O)c1cn[nH]c1C1CCN(Cc2ccccc2OC)C1 (stereo not drawn)
Percent Effect (30.3 µM, […]): 0.9318%

CC(C)c1ccc(CC(=O)N2CCCC3(CN(C)C(=O)O3)C2)cc1 (stereo not drawn)
Percent Effect (30.3 µM, […]): -36.52%

CC(C)c1nnc(CN2CCCC3(CC2)CN(C)C(=O)O3)o1 (stereo not drawn)
Percent Effect (30 µM, 30.03 µM): -4.839%

CC(C)c1ccc(CN2CCCC3(CC2)CN(C)C(=O)O3)cc1 (stereo not drawn)
Percent Effect (30.3 µM, […]): 97.32%

CN(C)C(=O)CO[C@H]1CN(Cc2nccs2)[C@@H]2COC[C@H]12.O=C(O)C(F)(F)F
Percent Effect (30.3 µM, […]): -75.65%

Cc1cc2nc(C(C)C)cc(N(C)CC3CCCN(CCO)C3)n2n1 (stereo not drawn)
Percent Effect (30.3 µM, […]): 9.548%

Cc1nc(CN2CCCC(CCc3ccccc3F)C2)c[nH]1 (stereo not drawn)
Percent Effect (30.3 µM, […]): -5.303%

Cc1nc(CN2CCCC(CCc3ccc(F)cc3F)C2)c[nH]1 (stereo not drawn)
Percent Effect (30 µM, 30.03 µM): 47.76%

Cn1cc(CN2CCCC(CCc3ccc(F)c(F)c3)C2)cn1 (stereo not drawn)
Percent Effect (30 µM, 30.03 µM): -1.052%

Cc1nc(CN2CCCC(CCc3ccc(F)c(F)c3)C2)c[nH]1 (stereo not drawn)
Percent Effect (30.3 µM, […]): 50.38%

Cc1nc(CN2CCCC(CCc3c(F)cccc3F)C2)c[nH]1 (stereo not drawn)
Percent Effect (30 µM, 30.03 µM): 77.03%

Cc1nc(CN2CCCC(CCc3ccccc3C)C2)c[nH]1 (stereo not drawn)
Percent Effect (30.3 µM, […]): -10.1%

CN(C)[C@@H]1CCN(S(=O)(=O)C2CC2)[C@H]1Cc1ccccc1.O=C(O)C(F)(F)F
Percent Effect (30.3 µM, […]): -33.03%

O=C1CCNc2ncc(-c3ccccc3Cl)cc2CN1C1CC1
Percent Effect (30.3 µM, […]): 10.61%

Cl.O=C(NCc1ccc(Cl)cc1)C1=NOC2(CCNC2)C1 (stereo not drawn)
Percent Effect (30 µM, 30.03 µM): 4.958%

Cc1ccc(NC(=O)Nc2c[nH]c(=O)[nH]c2=O)c(C)c1
Percent Effect (30 µM, 30.03 µM): -29.58%

Cc1cc(CN2CCC3(CC2)COC(COCC2CC2)C3)no1.O=C(O)C(F)(F)F (stereo not drawn)
Percent Effect (30.3 µM, […]): 4.372%

Cc1cncc(CN2C[C@@H](O)[C@H](Oc3ccccc3)C2)c1
Percent Effect (30.3 µM, […]): 6.651%

c1ccc(-c2cc(CN3C[C@@H]4CC[C@H](C3)N(CC3CCC3)C4)on2)cc1
Percent Effect (30 µM, 30.03 µM): 58.21%

c1ccc(-c2nnc(CN3C[C@@H]4CC[C@H](C3)N(CC3CCC3)C4)o2)cc1
Percent Effect (30 µM, 30.03 µM): -46.57%

c1ccc(-c2cc(CN3C[C@@H]4CC[C@H](C3)N(CC3CC3)C4)on2)cc1
Percent Effect (30 µM, 30.03 µM): -36.61%

O=C(O)C(F)(F)F.O=C(O)C(F)(F)F.O=C(c1n[nH]c2c1CN(C1CCOCC1)CC2)N1CCCC1
Percent Effect (30.3 µM, […]): -4.414%

CCOc1ccc(N(C)Cc2nnc(C3CC3)o2)cc1
Percent Effect (30.3 µM, […]): -683%

CCOc1ccc(N(C)Cc2nnc(C)o2)cc1
Percent Effect (30.3 µM, […]): -136.8%

CCOc1ccc(N(C)Cc2nc(C)c(C)o2)cc1
Percent Effect (30.3 µM, […]): 96.05%
